A selection: hits, their analogues and other compounds. The true share with any hit is near 10%.
12-hLO inh: qHTS Assay for Inhibitors of 12-hLO (12-human lipoxygenase). Polyunsaturated fatty acid lipoxygenase ALOX12 (Homo sapiens), P18054. purified 12-hLO, xylenol orange hydroperoxide absorbance. Potency, µM (highest dose often 57.1 µM), without a hit: at the top dose activity change, negative = inhibition, most hits filed as inhibitors. 150,000 compounds, 0.12% hits. AID 1452, 2008; note: potency is the fitted concentration of half-maximal effect; nearly all actives have a fitted effect of over 55% in size
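Purified human 12hLO (150 nM final) was preincubated with compounds for 15 min at room temperature in 25 mM Hepes pH 7.0, 0.01% Triton X-100, then reacted with 40 uM arachidonic acid for 30 min. Hydroperoxide was detected with ferrous iron/xylenol orange.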
ALDH1A1 inh: qHTS Assay for Inhibitors of Aldehyde Dehydrogenase 1 (ALDH1A1) | AID 1030, 2008 | Purified ALDH1A1, NADH fluorescence, propionaldehyde substrate | Aldehyde dehydrogenase 1A1 (Homo sapiens), P00352 | 220,000 compounds, 7.3% hits | Potency, µM (series often up to 75.3 µM), for inactives: at the top dose activity, negative = inhibition, actives largely listed as inhibitors; active = well fitted inhibition curve with a large enough effect, not every such curve was filed as active; inconclusive = small, poorly fitted or top-dose-only effect, or another doubt; inactive = no such curve, though single readings can be large or run the other way;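 note: potency is the fitted concentration of half-maximal effect; plate controls were no enzyme wells and a reference inhibitor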
PNC assembly inh: High Content Assay for Compounds that inhibit the Assembly of the Perinucleolar Compartment; PC3M PTB-GFP, PNC prevalence imaging, 16 h; active compounds read low; activity change (PNC), negative = inhibition, % at 10 µM; AID 2417, 2010; 140,000 compounds, 3.1% hits;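 active = readout at or below -70, meaning at least 70% loss of cells showing the perinucleolar compartment, a nuclear body marking cancer cells; inconclusive = readout between -30 and a set limit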;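 note: plate controls were DMSO wells for no effect and camptothecin positive control wells for full effect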
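Compounds are pinned in duplicate onto adhered PC3M cells stably expressing GFP-tagged PTB and incubated 16 h at 37 C. Cells are then fixed, nuclei stained with Hoechst, and PNC-positive cells counted.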
HPGD inh: qHTS Assay for Inhibitors of HPGD (15-Hydroxyprostaglandin Dehydrogenase); AID 894, 2007; purified HPGD, NADH fluorescence kinetic, PGE2 substrate; 150,000 compounds, 4.3% hits; Potency, µM, for the others: at the top dose activity change, negative = inhibition, most hits filed as inhibitors; 15-hydroxyprostaglandin dehydrogenase [NAD(+)] (Homo sapiens), P15428; active = well fitted inhibition curve with a large enough effect, not every such curve was filed as active; inconclusive = small, poorly fitted or top-dose-only effect, or another doubt; inactive = no such curve, though single readings can be large or run the other way; note: potency is the fitted concentration of half-maximal effect
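NADH formation kinetics: reaction with 30 uM PGE2 and 1 mM NAD+ (final), 20 nM enzyme, Tris-HCl pH 8 with Tween 20, after 15 min compound preincubation at room temperature. Fluorescence change, last versus first of five reads.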
GLA inh pH 4.5: qHTS Assay for Inhibitors of Human alpha-Galactosidase at pH 4.5 | purified enzyme, 4-MU-alpha-Gal fluorescence, pH 4.5 | AID 1467, 2008 | 230,000 tested, under 10 active | activity change, negative = inhibition, % at 105 µM | Alpha-galactosidase A (Homo sapiens), P06280;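 note: 0% = full activity with enzyme and -100% = basal without enzyme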
Target sequence (P06280 whole entry, looked up): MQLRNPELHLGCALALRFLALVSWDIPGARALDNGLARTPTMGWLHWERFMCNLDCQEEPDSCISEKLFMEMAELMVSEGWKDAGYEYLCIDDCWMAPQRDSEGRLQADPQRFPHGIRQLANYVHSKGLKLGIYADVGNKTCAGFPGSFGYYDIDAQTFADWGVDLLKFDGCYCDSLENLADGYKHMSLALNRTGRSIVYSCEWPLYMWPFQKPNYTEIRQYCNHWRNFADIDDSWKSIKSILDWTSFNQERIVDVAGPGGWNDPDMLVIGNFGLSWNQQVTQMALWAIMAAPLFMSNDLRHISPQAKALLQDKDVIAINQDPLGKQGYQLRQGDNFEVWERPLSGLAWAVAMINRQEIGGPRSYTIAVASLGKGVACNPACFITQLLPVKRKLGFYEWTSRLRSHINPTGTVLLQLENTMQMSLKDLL
aGal spleen mod: qHTS Assay for Inhibitors and Activators of Human alpha-Galactosidase From Spleen Homogenate; human spleen homogenate, 4MU-alpha-Gal fluorescence, 40 min; Potency, µM (titrated, usually from 80 µM), inactives show top-dose activity change, negative = inhibition, usual class: inhibitors; 240,000 compounds, 0.008% hits; AID 2107, 2009;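 note: potency is the fitted concentration of half-maximal effect; 0% = enzyme with vehicle and -100% = no enzyme basal signal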
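qHTS titration in buffer at pH 5.0. Alpha-galactosidase activity in spleen homogenate was measured via 4-methylumbelliferone release from 1 mM fluorogenic substrate after 40 min at 37C and a pH 10 stop. AC50 came from Hill fits of control-normalized data.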
Starred values were filed as active, the others as inactive; ? = inconclusive; / = not tested or not shown; [ ] = remark or other dose. Unless noted, calls come from the whole dose curve; as a rule, active = well fitted curve in the direction sought with a large enough effect; inconclusive = small, poorly fitted or top-dose-only effect, or another doubt; inactive = no such curve, though single readings can be large; an effect the other way counts as inactive or inconclusive. Unless noted, % is set by controls: 0 for no effect and ±100 for the full control effect.

SMILES	12-hLO inh	ALDH1A1 inh	PNC assembly inh	HPGD inh	GLA inh pH 4.5	aGal spleen mod
O=C(O)COc1ccccc1C(Nc1cccnc1)c1cc(Cl)c2cccnc2c1O (stereo not drawn)	/	-4%	/	/	0	1%
Cc1ccc2ncccc2c1NS(=O)(=O)c1ccccc1	-15%	32µM*	-16	-7%	-14	3%
Cc1ccc(NC(=O)CCS(=O)(=O)c2cccc3nonc23)cc1	/	?	/	/	4	-4%
CCOC(=O)CSc1nc2cc3c(cc2cc1C#N)OCCO3	/	7%	/	/	8	0%
C=C1CCC[C@]2(C)C[C@H]3OC(=O)[C@H](CNCCc4ccccc4OC)C3CC12 (stereo partly drawn)	/	8.9µM*	/	-2%	-2	1%
CC(/C=N/n1c(-c2ccncc2)n[nH]c1=S)=C\c1ccco1	/	/	/	/	3	0%
Cn1cnnc1SC1CCCCC1NS(=O)(=O)c1ccccc1 (stereo not drawn)	-5%	7.9µM*	?	-3%	11	-8%
CCCNC(=O)CN(C)CC(=O)Nc1ccccc1C#N	/	-12%	/	/	-3	-17%
CCCN1C(=O)/C(=C/c2c(N3CCNC(=O)C3CC(=O)OC)nc3c(C)cccn3c2=O)SC1=S (stereo not drawn)	/	5µM*	/	/	-6	-16%
CN1CCN(C(=O)C2CCN(c3ncc(C(F)(F)F)cc3Cl)CC2)CC1	/	7%	/	/	-1	-7%
Cc1ccc(N(C(=O)c2snc(C(N)=O)c2N)C(C(=O)NCCC(C)C)c2ccco2)cc1 (stereo not drawn)	/	15%	/	/	-5	5%
Cc1nc2ccc(Cl)cc2c(-c2ccccc2F)c1CC(=O)O	-3%	2%	48	-15%	6	7%
Cc1ccc(NC2=Nc3ccccc3CC2)cc1	-9%	-1%	34	32µM*	1	0%
Cc1ccc(Cl)cc1N1CCN(C(=O)CCS(=O)(=O)c2cccc3nonc23)CC1	-4%	22µM*	?	-7%	-9	-8%
COc1ccc(C2=NOC(C(=O)N3CCCc4ccccc43)C2)cc1 (stereo not drawn)	1%	13µM*	-4	-9%	-1	2%
CC1=NNC(=O)C1C(c1ccccc1)C1C(=O)NN=C1C (stereo not drawn)	/	32µM*	/	/	-3	5%
O=C(c1ccco1)N1CCN(CCCCOc2cccc3ccccc23)CC1	-15%	-6%	28	-10%	-13	-14%
CC1(C)OC(=O)C(=NNc2ccc(Cl)cc2)C(=O)O1	-16%	3.2µM*	5	-27%	-3	4%
COc1ccc2c(Cc3c4ccccc4cc4ccccc34)cncc2c1O	2%[11.4 µM]	-9%[13.5 µM]	/	-8%	/	/
O=C(NC(=S)N1CCCc2ccccc21)c1ccccc1	0%	?	91	-10%	8	-6%
COCCn1c(SCC(=O)Nc2ncc(C)s2)nc2sc3c(c2c1=O)CCC3	-7%	-12%	?	-10%	-6	-6%
CN(C)S(=O)(=O)c1ccc(Cl)c(NC(=O)COC(=O)c2ccc3c(c2)NC(=O)CS3)c1	/	3.5µM*	/	/	-8	0%
O=C1CC(SCc2nc3ccccc3[nH]2)C(=O)N1c1ccc(Cl)cc1 (stereo not drawn)	-20%	25µM*	?	-10%	-9	-4%
Cc1scc(C(=O)NCc2ccco2)c1-c1ccccc1	-22%	?	?	32µM*	-2	2%

Bioassay records: PubChem, National Center for Advancing Translational Sciences (NCATS)
